# Data published in PubChem BioAssay AID1159580 (chemical genetic matrix, 2015).
# Where “and” joins values, the source holds several entries; their conditions need not be identical. Equal values may be shown once. Among all 5,500 compounds or so, about 2,000 (36%) were called active. Another 18% or so got no clear call; they are omitted. Rule as the data show it: active = normalized growth mostly below about 0.91 (no sharp cut-off); inconclusive = no clear call, values can overlap the other calls; inactive = mostly above about 0.92. The list shows a part of the results.
# Assay: chemical genetic growth profiling, strain panel (AID 1159580);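 also: tested at 20 µM; growth read once vehicle control cultures reached saturation at 30 °C; 1 = growth at the plate median or of vehicle wells; lower values mean less growth of the strain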
# Details: S. cerevisiae deletion strains, growth OD
smiles,measurement,setting,value
CN1CCC[C@@H]1CCO[C@](C)(c1ccccc1)c1ccc(Cl)cc1,normalized growth,"locus YAL013W, strain DEP1, stronger effect = lower value",0.998 (inactive)
same,normalized growth,"locus YAL021C, strain ccr4, stronger effect = lower value",0.88 (active)
same,normalized growth,"locus YAL026C, strain drs2, stronger effect = lower value",0.62 (active)
same,normalized growth,"locus YAL030W, strain snc1, stronger effect = lower value",1 (inactive)
same,normalized growth,"locus YBL061C, strain skt5, stronger effect = lower value",0.998 (inactive)
same,normalized growth,"locus YBR009C, strain hhf1, stronger effect = lower value",0.957 (inactive)
same,normalized growth,"locus YBR021W, strain FUR4, stronger effect = lower value",0.671 (active)
same,normalized growth,"locus YBR023C, strain chs3, stronger effect = lower value",0.949 (inactive)
same,normalized growth,"locus YBR171W, strain sec66, stronger effect = lower value",0.997 (inactive)
same,normalized growth,"locus YBR229C, strain ROT2, stronger effect = lower value",1.01 (inactive)
same,normalized growth,"locus YBR231C, strain swc5, stronger effect = lower value",0.984 (inactive)
same,normalized growth,"locus YBR279W, strain paf1, stronger effect = lower value",0.964 (inactive)
same,normalized growth,"locus YCL011C, strain gbp2, stronger effect = lower value",0.959 (inactive)
same,normalized growth,"locus YCL016C, strain dcc1, stronger effect = lower value",0.968 (inactive)
same,normalized growth,"locus YCL029C, strain bik1, stronger effect = lower value",0.991 (inactive)
same,normalized growth,"locus YCL069W, strain vba3, stronger effect = lower value",0.969 (inactive)
same,normalized growth,"locus YCR088W, strain abp1, stronger effect = lower value",0.999 (inactive)
same,normalized growth,"locus YDL005C, strain med2, stronger effect = lower value",1 (inactive)
same,normalized growth,"locus YDL035C, strain GPR1, stronger effect = lower value",0.913 (inactive)
same,normalized growth,"locus YDL040C, strain nat1, stronger effect = lower value",1 (inactive)
same,normalized growth,"locus YDL074C, strain BRE1, stronger effect = lower value",0.817 (inactive)
same,normalized growth,"locus YDL101C, strain DUN1, stronger effect = lower value",1.01 (inactive)
same,normalized growth,"locus YDL134C, strain PPH21, stronger effect = lower value",1.01 (inactive)
same,normalized growth,"locus YDL185W, strain tfp1, stronger effect = lower value",0.99 (inactive)
same,normalized growth,"locus YDL192W, strain arf1, stronger effect = lower value",1.01 (inactive)
same,normalized growth,"locus YDR001C, strain nth1, stronger effect = lower value",1.02 (inactive)
same,normalized growth,"locus YDR069C, strain doa4, stronger effect = lower value",0.955 (inactive)
same,normalized growth,"locus YDR101C, strain arx1, stronger effect = lower value",0.988 (inactive)
same,normalized growth,"locus YDR137W, strain rgp1, stronger effect = lower value",1.24 [resistant] (active)
same,normalized growth,"locus YDR150W, strain NUM1, stronger effect = lower value",1.02 (inactive)
same,normalized growth,"locus YDR159W, strain sac3, stronger effect = lower value",1.01 (inactive)
same,normalized growth,"locus YDR162C, strain NBP2, stronger effect = lower value",0.993 (inactive)
same,normalized growth,"locus YDR195W, strain ref2",1.08 (inactive)
same,normalized growth,"locus YDR297W, strain sur2, stronger effect = lower value",0.998 (inactive)
same,normalized growth,"locus YDR318W, strain mcm21, stronger effect = lower value",0.984 (inactive)
same,normalized growth,"locus YDR334W, strain swr1, stronger effect = lower value",1.01 (inactive)
same,normalized growth,"locus YDR335W, strain msn5, stronger effect = lower value",0.987 (inactive)
same,normalized growth,"locus YDR388W, stronger effect = lower value",0.911 (active)
same,normalized growth,"locus YDR392W, strain spt3, stronger effect = lower value",0.866 (inactive)
same,normalized growth,"locus YDR502C, strain sam2, stronger effect = lower value",0.97 (inactive)
same,normalized growth,"locus YEL003W, strain gim4, stronger effect = lower value",0.952 (inactive)
same,normalized growth,"locus YEL037C, strain rad23, stronger effect = lower value",0.993 (inactive)
same,normalized growth,"locus YEL061C, strain CIN8 (second series), stronger effect = lower value",1 (inactive)
same,normalized growth,"locus YEL061C, strain CIN8, stronger effect = lower value",1 (inactive)
same,normalized growth,"locus YER015W, strain faa2, stronger effect = lower value",0.798 (active)
same,normalized growth,"locus YER016W, strain bim1, stronger effect = lower value",0.992 (inactive)
same,normalized growth,"locus YER110C, stronger effect = lower value",0.999 (inactive)
same,normalized growth,"locus YER111C, strain swi4, stronger effect = lower value",1.02 (inactive)
same,normalized growth,"locus YER155C, strain BEM2 (second series), stronger effect = lower value",0.818 (active)
same,normalized growth,"locus YER155C, strain BEM2, stronger effect = lower value",1.03 (inactive)
same,normalized growth,"locus YER167W, strain BCK2, stronger effect = lower value",1 (inactive)
same,normalized growth,"locus YFR010W, strain ubp6, stronger effect = lower value",0.898 (active)
same,normalized growth,"locus YGL078C, strain dbp3, stronger effect = lower value",0.99 (inactive)
same,normalized growth,"locus YGL086W, strain mad1, stronger effect = lower value",0.973 (inactive)
same,normalized growth,"locus YGL167C, strain pmr1, stronger effect = lower value",1.02 (inactive)
same,normalized growth,"locus YGL173C, strain kem1, stronger effect = lower value",0.955 (inactive)
same,normalized growth,"locus YGL227W, strain vid30, stronger effect = lower value",0.996 (inactive)
same,normalized growth,"locus YGL240W, strain doc1, stronger effect = lower value",0.919 (inactive)
same,normalized growth,"locus YGL248W, strain PDE1, stronger effect = lower value",1.01 (inactive)
same,normalized growth,"locus YGL253W, strain hxk2, stronger effect = lower value",0.916 (inactive)
same,normalized growth,"locus YGR078C, strain PAC10, stronger effect = lower value",0.95 (inactive)
same,normalized growth,"locus YGR135W, strain pre9, stronger effect = lower value",0.879 (active)
same,normalized growth,"locus YGR229C, strain SMI1, stronger effect = lower value",0.491 (active)
same,normalized growth,"locus YGR252W, strain gcn5, stronger effect = lower value",0.688 (active)
same,normalized growth,"locus YHR013C, strain ard1, stronger effect = lower value",0.856 (inactive)
same,normalized growth,"locus YHR027C, strain rpn1, stronger effect = lower value",0.904 (active)
same,normalized growth,"locus YHR030C, strain SLT2, stronger effect = lower value",0.843 (active) and 0.985 (inactive)
same,normalized growth,"locus YHR079C, strain IRE1 (second series), stronger effect = lower value",0.994 (inactive)
same,normalized growth,"locus YHR079C, strain IRE1, stronger effect = lower value",0.992 (inactive)
same,normalized growth,"locus YHR094C, strain hxt1, stronger effect = lower value",0.994 (inactive)
same,normalized growth,"locus YHR129C, strain ARP1, stronger effect = lower value",1.01 (inactive)
same,normalized growth,"locus YHR142W, strain chs7, stronger effect = lower value",0.884 (inactive)
same,normalized growth,"locus YHR200W, strain rpn10, stronger effect = lower value",1 (inactive)
same,normalized growth,"locus YIL066C, strain RNR3, stronger effect = lower value",0.978 (inactive)
same,normalized growth,"locus YIL073C, strain SPO22, stronger effect = lower value",0.904 (inactive)
same,normalized growth,"locus YIL125W, strain kgd1, stronger effect = lower value",0.999 (inactive)
same,normalized growth,"locus YIR030C, strain dcg1, stronger effect = lower value",0.993 (inactive)
same,normalized growth,"locus YJL092W, strain hpr5, stronger effect = lower value",0.982 (inactive)
same,normalized growth,"locus YJL095W, strain BCK1 (second series), stronger effect = lower value",0.923 (inactive)
same,normalized growth,"locus YJL095W, strain BCK1, stronger effect = lower value",0.745 (active) and 0.991 (inactive)
same,normalized growth,"locus YJL115W, strain asf1, stronger effect = lower value",0.999 (inactive)
same,normalized growth,"locus YJL129C, strain trk1, stronger effect = lower value",0.921 (inactive)
same,normalized growth,"locus YJL134W, strain LCB3, stronger effect = lower value",1.01 (inactive)
same,normalized growth,"locus YJL154C, strain vps35, stronger effect = lower value",0.996 (inactive)
same,normalized growth,"locus YJL164C, strain tpk1, stronger effect = lower value",0.937 (inactive)
same,normalized growth,"locus YJL166W, strain qcr8, stronger effect = lower value",0.94 (inactive)
same,normalized growth,"locus YJL168C, strain set2, stronger effect = lower value",1 (inactive)
same,normalized growth,"locus YJL187C, strain SWE1 (second series), stronger effect = lower value",0.987 (inactive)
same,normalized growth,"locus YJL187C, strain SWE1, stronger effect = lower value",0.992 (inactive)
same,normalized growth,"locus YJR043C, strain POL32, stronger effect = lower value",1.03 (inactive)
same,normalized growth,"locus YJR066W, strain TOR1, stronger effect = lower value",0.97 (inactive)
